AmpC detergent – AmpC beta-lactamase inhibition with detergent present | P00811 | AmpC hydrolysis of nitrocefin, absorbance 480 nm, 0.01% Triton | Potency, µM (highest dose often 114 µM), most hits filed as inhibitors | actives 0.041% (n = 370,000) | AID 485294; further: nearly all actives have a fitted effect of over 25% in size
Target sequence (P00811 whole entry, looked up): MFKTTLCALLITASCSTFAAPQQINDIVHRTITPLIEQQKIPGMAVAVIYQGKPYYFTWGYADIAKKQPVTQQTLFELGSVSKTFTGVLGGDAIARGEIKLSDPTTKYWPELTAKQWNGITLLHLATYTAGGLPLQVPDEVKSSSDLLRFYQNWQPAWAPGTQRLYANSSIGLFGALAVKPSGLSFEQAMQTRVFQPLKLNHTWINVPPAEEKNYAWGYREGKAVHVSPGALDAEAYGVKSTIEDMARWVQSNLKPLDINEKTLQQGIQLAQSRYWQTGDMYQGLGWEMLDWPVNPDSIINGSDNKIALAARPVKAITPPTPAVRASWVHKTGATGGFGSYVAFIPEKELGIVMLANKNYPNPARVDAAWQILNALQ
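20 mM phosphate pH 7.0 + 0.01% (detergent screen) or 0.0001% Triton X-100; 5.3 nM AmpC reagent; cpd preinc 15 min RT; nitrocefin (800 uM stock) to start; A480 q20 s × 4 min; Activity was normalised to no-enzyme and no-compound control wells.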
Giardia FBPA inh-1 – inhibitors of Giardia lamblia fructose-1,6-bisphosphate aldolase; purified Giardia FBPA; Potency, µM (series often up to 59.6 µM), actives largely listed as inhibitors; actives 0.71% (n = 290,000); AID 2451; further: nearly all actives have a fitted effect of over 55% in size
Target sequence (A8B2U2 whole entry, looked up): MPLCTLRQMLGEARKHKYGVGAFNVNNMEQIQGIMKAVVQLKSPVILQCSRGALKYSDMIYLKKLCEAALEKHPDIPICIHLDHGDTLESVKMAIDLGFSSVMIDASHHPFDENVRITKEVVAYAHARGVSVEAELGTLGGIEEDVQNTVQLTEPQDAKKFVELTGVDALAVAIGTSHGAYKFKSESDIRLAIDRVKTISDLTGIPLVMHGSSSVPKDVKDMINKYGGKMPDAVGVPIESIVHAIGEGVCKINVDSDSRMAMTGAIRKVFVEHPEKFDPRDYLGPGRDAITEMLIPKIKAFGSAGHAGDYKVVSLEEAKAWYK
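Giardia FBPA (40 nM reagent) was preincubated 10 min at RT with compound (up to 57.5 uM final), then substrate plus GAPDH/TPI/NAD/arsenate coupling system with diaphorase/resazurin was added; resorufin fluorescence (525/598 nm) was read after 20 min.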
AMA1-RON2 inh – AMA1-RON2 (P. falciparum) interaction inhibition; AlphaScreen AMA1-biotinylated RON2 peptide binding; Potency, µM (titrated, usually from 58.2 µM), hits mostly inhibitors; actives 0.2% (n = 360,000); further: nearly all actives have a fitted effect of over 45% in size
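AMA1 (3D7) with his tag at 25 nM final met compounds first, then biotinylated RON2 peptide at 25 nM; detection used donor plus acceptor beads, 10 µg/mL apiece, read by AlphaScreen after 30 min at room temperature.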
AmpC no deterg – inhibitors of E. coli AmpC beta-lactamase without detergent; P00811; AmpC nitrocefin hydrolysis, absorbance 480 nm, 0.0001% Triton; Potency, µM (titrated, usually from 57.1 µM), actives largely listed as inhibitors; actives 0.52% (n = 330,000); AID 485341; further: nearly all actives have a fitted effect of over 20% in size
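20 mM phosphate pH 7.0 + 0.01% (detergent screen) or 0.0001% Triton X-100; 5.3 nM AmpC reagent; cpd preinc 15 min RT; nitrocefin (800 uM stock) to start; A480 q20 s × 4 min; Activity was normalised to no-enzyme and no-compound control wells.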
Giardia growth – blocks growth of Giardia lamblia trophozoites; Potency, µM (highest dose often 57.5 µM), most hits filed as inhibitors; shares compounds with Giardia FBPA inh-1; actives 5% (n = 1,500); Giardia lamblia trophozoite growth inhibition;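 further: trophozoites exposed to compound for 48 h at 37 °C; nearly all actives have a fitted effect of over 70% in size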
Mammal cell tox – toxic to mammalian cells in Giardia aldolase counter-screen. shares compounds with Giardia FBPA inh-1. mammalian cell viability counter-screen, qHTS. Potency, µM (highest dose often 57.5 µM), hits mostly inhibitors. actives 4% (n = 1,500). AID 2786;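 further: Chinese hamster ovary cells used as mammalian cytotoxicity surrogate; viability measured as cellular ATP by luminescence; compound exposure lasted 48 h before reading; nearly all actives have a fitted effect of over 60% in size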
Giardia FBPA inh-2 – confirmation of Giardia fructose-bisphosphate aldolase inhibitors | shares compounds with Giardia FBPA inh-1 | purified Giardia aldolase enzyme activity, qHTS | Potency, µM (doses to about 57.5 µM), actives largely listed as inhibitors | actives 5% (n = 1,500); further: nearly all actives have a fitted effect of over 45% in size
Rabbit FBPA inh – selectivity test for Giardia aldolase inhibitors: rabbit aldolase. shares compounds with Giardia FBPA inh-1. Rabbit muscle FBPA enzyme inhibition, selectivity counter-screen. Potency, µM (series often up to 57.5 µM), hits mostly inhibitors. actives 4% (n = 1,500). AID 2794; further: nearly all actives have a fitted effect of over 60% in size
GAPDH coupling – GAPDH inhibition flagged for Giardia aldolase hits; shares compounds with Giardia FBPA inh-1; GAPDH coupling enzyme counterscreen, biochemical, qHTS; Potency, µM (titrated, usually from 57.5 µM), hits mostly inhibitors; actives 6% (n = 1,500); AID 2795; further: nearly all actives have a fitted effect of over 55% in size
Hits are given with their value; [ ] = remark or other dose. Compounds with a hit are over-represented: about 1.1% of the library has one in this group of screens. The call rests on the fitted dose curve; in most records, active means well fitted curve in the direction sought with a large enough effect; inconclusive means small, poorly fitted or top-dose-only effect, or another doubt; inactive means no such curve, though single readings can be large; an effect the other way counts as inactive or inconclusive.

`O=C(NC1CCCCC1)c1cccnc1C(=O)O` gave AmpC detergent inactive, Giardia FBPA inh-1 5.6µM, AMA1-RON2 inh inactive, AmpC no deterg inactive, Giardia growth inactive, Mammal cell tox inactive, Giardia FBPA inh-2 inactive, Rabbit FBPA inh inactive and GAPDH coupling inactive.
Screening CC1CCN(c2ccc(/C=N\Nc3nncn3N)cc2[N+](=O)[O-])CC1 returned AmpC detergent inconclusive, Giardia FBPA inh-1 11.2µM, AMA1-RON2 inh inactive, AmpC no deterg inactive, Giardia growth 11.2µM, Mammal cell tox inactive, Giardia FBPA inh-2 inconclusive, Rabbit FBPA inh inactive and GAPDH coupling inconclusive.
`Cc1ccc(O)c(CO)n1` gave AmpC detergent inactive, Giardia FBPA inh-1 inactive, AMA1-RON2 inh inactive and AmpC no deterg inactive.
Screening Clc1ccccc1/C=N/N1CCN(Cc2ccccc2)CC1 returned AmpC detergent inconclusive, Giardia FBPA inh-1 inconclusive, AMA1-RON2 inh inactive and AmpC no deterg inactive.
CCOc1ccc(NC(=O)CN(C)C(=O)c2cccnc2Sc2ccccc2Cl)cc1OCC was read as AmpC detergent inactive, AMA1-RON2 inh inactive and AmpC no deterg inactive.
For CC(C)(C)c1ccc(C(=O)Nc2ccccc2C(=O)OCc2cc(=O)n3ccsc3n2)cc1 the results were AmpC detergent inactive.
For O=C(CSc1n[nH]c(-c2ccccc2Cl)n1)NCc1ccc(F)cc1 the results were AmpC detergent inactive.
For COc1ccc(CNC2CCSc3ccccc32)cc1OC (centres undefined) the results were AmpC detergent inactive, Giardia FBPA inh-1 28µM, AMA1-RON2 inh inactive, AmpC no deterg inactive, Giardia growth inactive[10.4 µM], Mammal cell tox inactive, Giardia FBPA inh-2 inactive, Rabbit FBPA inh inactive and GAPDH coupling inactive.
c1ccc(-c2n[nH]c(-c3ccccn3)n2)nc1 was read as AmpC detergent inconclusive, Giardia FBPA inh-1 3.15µM, AMA1-RON2 inh inconclusive, AmpC no deterg inactive, Giardia growth inactive, Mammal cell tox inactive, Giardia FBPA inh-2 inactive, Rabbit FBPA inh inactive and GAPDH coupling inactive.
Cc1c(NC(=S)NC(=O)c2cccc(Cl)c2)c(=O)n(-c2ccccc2)n1C was read as AmpC detergent inactive, Giardia FBPA inh-1 13µM, AMA1-RON2 inh inactive, AmpC no deterg inactive, Giardia growth inactive, Mammal cell tox inactive, Giardia FBPA inh-2 inactive, Rabbit FBPA inh inactive and GAPDH coupling inactive.
For O=C(CSc1n[nH]c(-c2cccnc2)n1)Nc1ccc(Br)cc1 the results were AmpC detergent inactive, Giardia FBPA inh-1 14µM, AMA1-RON2 inh inactive, AmpC no deterg inactive, Giardia growth inconclusive, Mammal cell tox inactive, Giardia FBPA inh-2 inactive, Rabbit FBPA inh inactive and GAPDH coupling inactive.
`Cn1c(SSc2ccc(-c3cccnc3)n2C)ccc1-c1cccnc1` gave AMA1-RON2 inh inactive.
For COc1ccc(-c2ccc(C(=O)Nc3ccc(Cl)cc3)c3occc23)c(C)c1 the results were AMA1-RON2 inh inactive.
Screening CCN(CC)S(=O)(=O)c1cccc(NC(=O)COC(=O)c2cc(C)oc2C)c1 returned AmpC detergent inconclusive, Giardia FBPA inh-1 inactive, AMA1-RON2 inh inactive and AmpC no deterg inactive.
`COc1ccc(CNC2CCCc3ccccc32)cc1OC` (centres undefined) gave AmpC detergent inactive, Giardia FBPA inh-1 inactive, AMA1-RON2 inh inactive and AmpC no deterg inactive.
`CCCn1c2ccccc2c2cnn(CC(=O)Nc3cc(C)c(Cl)cc3OC)c(=O)c21` gave AmpC detergent inactive.
`CCOc1ccc(-c2c(C(=O)N/N=C/c3ccc(O)cc3)nnn2-c2nonc2N)cc1` gave AmpC detergent inactive, Giardia FBPA inh-1 inactive, AMA1-RON2 inh inactive and AmpC no deterg inactive.
CCOc1cc(C(=O)NC(=S)Nc2cccnc2)cc(OCC)c1OCC was read as AmpC detergent inactive, Giardia FBPA inh-1 11.2µM, AMA1-RON2 inh inactive, AmpC no deterg inactive, Giardia growth inactive[10.4 µM], Mammal cell tox inactive, Giardia FBPA inh-2 inactive, Rabbit FBPA inh inactive and GAPDH coupling inactive.
N#Cc1c(N)sc(=S)c2c1CCN(Cc1ccccc1)C2 was read as AmpC detergent inactive, Giardia FBPA inh-1 1.26µM, AmpC no deterg inactive, Giardia growth inactive, Mammal cell tox inactive, Giardia FBPA inh-2 31.6µM, Rabbit FBPA inh inconclusive and GAPDH coupling 31.6µM.
`Cc1cccc(NNC(N)=S)c1` gave AmpC detergent inactive, Giardia FBPA inh-1 20µM, AMA1-RON2 inh inactive, AmpC no deterg inactive, Giardia growth inactive, Mammal cell tox inactive, Giardia FBPA inh-2 inactive, Rabbit FBPA inh inactive and GAPDH coupling inactive.
For CC(=O)NC(c1ccccc1)c1cc([N+](=O)[O-])c2cccnc2c1O (centres undefined) the results were AmpC detergent inactive, Giardia FBPA inh-1 19.9µM, AMA1-RON2 inh inactive, AmpC no deterg inactive, Giardia growth 17.8µM, Mammal cell tox inconclusive, Giardia FBPA inh-2 3.16µM, Rabbit FBPA inh inconclusive and GAPDH coupling 12.6µM.
`Cc1ccccc1S(=O)(=O)NC(=O)C1(C)CCN1C(=O)CC(c1ccccc1)c1ccccc1` (centres undefined) gave AMA1-RON2 inh inactive.
For O=C(CSc1cccc[n+]1[O-])Nc1ccccc1Oc1ccccc1 the results were AmpC detergent inactive, Giardia FBPA inh-1 6.29µM, AMA1-RON2 inh inactive, AmpC no deterg inactive, Giardia growth inactive, Mammal cell tox 20µM, Giardia FBPA inh-2 inactive, Rabbit FBPA inh inactive and GAPDH coupling inactive.
CC(=O)N/N=C/c1c(C)[nH]n(-c2ccccc2)c1=O was read as AmpC detergent inactive, Giardia FBPA inh-1 16µM, AMA1-RON2 inh inactive, AmpC no deterg inactive, Giardia growth inactive[10.4 µM], Mammal cell tox inactive, Giardia FBPA inh-2 inactive, Rabbit FBPA inh inactive and GAPDH coupling inactive.
